The text below walks through data of PubChem BioAssay (Tox21).

Molecules are shown by their SMILES. Inconclusive results are not listed. Unmarked numbers belong to inactive results. The source made the active and inactive calls. The call rests on the fitted dose curve; in most records, active means well fitted cell-killing curve with a large enough effect in the repeat runs; inconclusive means weak or mixed curves, or effect the other way; inactive means flat fitted curve, though single readings scatter.
On the % scale 0 is the no-effect control and ±100 the full control effect; potency means the concentration at half of the fitted maximal effect.

This assay can be described thus: qHTS assay to identify small molecule agonists of the TGF-beta/Smad signaling pathway - cell viability counter screen (AID 1346829). Further: nearly all actives have a fitted effect of over 45% in size. On activity change, negative = cytotoxicity: top concentration of the series differs between compounds. To be noted: SBE-bla HEK293T viability, CellTiter-Glo luminescence, 5 h; series mostly up to 76.8 µM; activity change, negative = cytotoxicity: at the top concentration. From the text:
National Center for Advancing Translational Sciences [NCATS]
NIH Chemical Genomics Center [NCGC]
U.S. Environmental Protection Agency [EPA]
National Institutes of Environmental Health Sciences [NIEHS]
National Toxicology Program [NTP]
U.S. Food and Drug Administration [FDA]
Transforming growth factor beta (TGF-beta) superfamily consists of a large number of structurally related dimeric proteins that act as hormones or local mediators in regulating a wide range of biological functions. This superfamily includes TGF-betas themselves, the bone morphogenetic proteins (BMPs) and the activins. These ligands induce oligomerization of serine/threonine receptor kinases and phosphorylate the cytoplasmic signaling molecules of Smad protein family. CellSensor SBE-bla HEK 293T cell line (Life Technologies, Carlsbad, CA), responsive to TGF-beta was used to screen Tox21 10K compound library for identification of agonists/antagonists of the Smad signaling pathway. This cell line contains a beta-lactamase reporter gene under control of the Smad binding element (SBE) stably integrated into HEK 293T cells. Also cytotoxicity of the compounds was tested in parallel by measuring the cell viability using CellTiter-Glo assay system in the same wells.
Tox21 Assay Protocol Summary:
SBE-bla HEK 293T cells were dispensed at 4,000/well in 6 uL of assay medium into black wall/clear-bottom 1536-well plates using a Multidrop Combi (ThermoFisher Scientific, Waltham, MA) dispenser. After the assay plates were incubated at 37 C and 5% CO2 for an overnight, 23 nL of compounds dissolved in DMSO, positive controls or DMSO only was transferred to the assay plate by a Pintool station (Kalypsys, San Diego, CA). The assay plates were incubated at 37 C and 5% CO2 for 5 hr. One uL of LiveBLAzer B/G FRET substrate (Life Technologies) was added using a Flying Reagent Dispenser (FRD, Aurora Discovery, San Diego, CA) and the plates were incubated at room temperature for 2 hr. Fluorescence intensity (405 nm excitation, 460 nm and 530 nm emissions) was measured using an Envision plate reader (PerkinElmer, Shelton, CT). For cytotoxicity read, 4 uL of CellTiter-Glo reagent (Promega Corporation, Madison, WI) was added to each well of the assay plates using FRD. After 30min incubation at room temperature, the luminescence intensity was measured using ViewLux plate reader (PerkinElmer).
For orientation: In qHTS, concentration-response curves come from the screen itself.
Regarding `CCCOCC(=Nc1ccc(Cl)cc1C(F)(F)F)n1ccnc1`, the “activity change, negative = cytotoxicity” value was 0.535%.

Consider `Clc1ccc(CCC(Cn2ccnc2)Sc2c(Cl)cccc2Cl)cc1` (stereo not given), for which the “activity change, negative = cytotoxicity” value was -18.2% [at 35.3 µM].

With `c1cc[c]([Sb]([c]2ccccc2)[c]2ccccc2)cc1`, the “activity change, negative = cytotoxicity” value was -2.25%.

Turning to `CN(C)[C@@H]1C(=O)C(C(N)=O)=C(O)[C@@]2(O)C(=O)C3=C(O)c4c(O)ccc(Cl)c4[C@@](C)(O)[C@H]3C[C@@H]12`, the “activity change, negative = cytotoxicity” value was 20.3%.

On to `CC(C)CBr`, for which the “activity change, negative = cytotoxicity” value is -9.35%.

As to `CC(C)(O)c1cnn2c(-c3ccc(F)c(-c4c(F)cccc4C#N)c3)cnc2n1`, the “activity change, negative = cytotoxicity” value was 12.8%.

For `CC(=O)/C=C/c1ccc2c(c1)OCO2`, the “activity change, negative = cytotoxicity” value was 6.32%.

Take `O=C1C=CC(=O)c2ccccc21`: the Potency is 49 µM (active).

Consider `CCOC(=O)CC(=O)CCl`, for which the “activity change, negative = cytotoxicity” value is 9.42%.

On to `CC(=O)c1cc(C(C)(C)C)cc2c1CCC2(C)C`, for which the “activity change, negative = cytotoxicity” value was -0.263%.

Turning to `O=[N+]([O-])c1ccc(Oc2ccc(C(F)(F)F)cc2[N+](=O)[O-])cc1`, the “activity change, negative = cytotoxicity” value is 0.125%.

Turning to `CC(C)(C)c1ccc(CSc2cnn(C(C)(C)C)c(=O)c2Cl)cc1`, the “activity change, negative = cytotoxicity” value is -15.1%.

`Fc1ccc(Oc2ccnc3cc(Cl)cc(Cl)c23)cc1`: the “activity change, negative = cytotoxicity” value was -0.448%.

Take `CC(C)(C)c1cc([N+](=O)[O-])cc(C(C)(C)C)c1O`: the “activity change, negative = cytotoxicity” value is -18.4%.

For `CC(Cl)CN(C)C` (stereo not given), the “activity change, negative = cytotoxicity” value was -6.41%.

For the compound `C=CCOC(N)=O`, the “activity change, negative = cytotoxicity” value was -4.5%.

In the case of `NC(=O)c1ccc(N)nc1`, the “activity change, negative = cytotoxicity” value was -28.2%.

As to `CC1(C)[C@H](C(=O)O[C@H](C#N)c2cccc(Oc3ccccc3)c2)[C@@H]1/C=C(\Cl)C(F)(F)F`, the Potency result is “inactive”.

For the compound `S=C(SSC(=S)N1CCCCC1)N1CCCCC1`, the “activity change, negative = cytotoxicity” value is 16.3% [at 35.3 µM].

With `ClC1=C(Cl)C2(Cl)C3C(Cl)C(Cl)CC3C1(Cl)C2(Cl)Cl` (stereo not given), the Potency is 48.8 µM (active).

On to `CC(=O)OC1(c2ccccc2)CCN(CCc2ccccc2)CC1`, for which the “activity change, negative = cytotoxicity” value is -16.5%.

In the case of `CC(=O)[O-].CC(=O)[O-].O.O.[Cd+2]`, the “activity change, negative = cytotoxicity” value was -27.7%.

On to `COP(=O)(OC)SCn1c(=O)oc2cc(Cl)cnc21`, for which the “activity change, negative = cytotoxicity” value is -4.73%.

With `COC[C@H](C)N(C(=O)CCl)c1c(C)csc1C`, the “activity change, negative = cytotoxicity” value is 1.68%.

On to `COC(=O)N(C(=O)N1COC2(C(=O)OC)Cc3cc(Cl)ccc3C2=N1)c1ccc(OC(F)(F)F)cc1` (stereo not given), for which the “activity change, negative = cytotoxicity” value is -16.2% [at 35.3 µM].

Consider `CN(C)C(=S)[S-].CN(C)C(=S)[S-].[Cu+2]`, for which the Potency is 9.46 µM (active).

Turning to `Cc1cc(C(F)(C(F)(F)F)C(F)(F)F)ccc1NC(=O)c1cccc(I)c1C(=O)NC(C)(C)CS(C)(=O)=O`, the “activity change, negative = cytotoxicity” value is -1.72% [at 35.3 µM].

Consider `CCS(=O)(=O)c1cccnc1S(=O)(=O)NC(=O)Nc1nc(OC)cc(OC)n1`, for which the “activity change, negative = cytotoxicity” value is -16.1%.

For the compound `O=C(O)C1C2CCC(O2)C1C(=O)O` (stereo not given), the Potency entry was “inactive”.

On to `Nc1ccc(Cl)cc1C(=O)c1ccccc1`, for which the “activity change, negative = cytotoxicity” value is 10%.

Consider `N#C/C=C/C#N`, for which the “activity change, negative = cytotoxicity” value is 2.64%.

As to `CCN`, the “activity change, negative = cytotoxicity” value was 2.56%.

Regarding `N#Cc1ccccc1Cl`, the “activity change, negative = cytotoxicity” value was 0.993%.

In the case of `CS(=O)(=O)c1ccc(C(=O)C2C(=O)CCCC2=O)c([N+](=O)[O-])c1`, the “activity change, negative = cytotoxicity” value was 2.96%.

`CC[C@H]1C[C@@H]2C[C@H]3c4[nH]c5ccc(OC)cc5c4CCN(C2)[C@@H]13`: the “activity change, negative = cytotoxicity” value is 0.418%.

Take `O=C(Cl)c1ccc(Cl)cc1`: the “activity change, negative = cytotoxicity” value was 14.8%.

Take `CCCCCCCCCCCCCCCCCCn1cc[n+](C)c1`: the Potency is 48.7 µM (active).

Turning to `CC[C@H](C)[C@H]1O[C@]2(C=C[C@@H]1C)C[C@@H]1C[C@@H](C/C=C(\C)[C@@H](O[C@H]3C[C@H](OC)[C@@H](O[C@H]4C[C@H](OC)[C@@H](O)[C@H](C)O4)[C@H](C)O3)[C@@H](C)/C=C/C=C3\CO[C@@H]4[C@H](O)C(C)=C[C@@H](C(=O)O1)[C@]34O)O2`, the “activity change, negative = cytotoxicity” value is -16.7% [at 35.3 µM].

In the case of `O=c1c(C2CC(c3ccc(-c4ccc(Br)cc4)cc3)Cc3ccccc32)c(O)sc2ccccc12` (stereo not given), the “activity change, negative = cytotoxicity” value is -6.11% [at 35.3 µM].

Regarding `CCCCCCCCCCBr`, the “activity change, negative = cytotoxicity” value was -0.761%.
